# Measured values as given in PubChem BioAssay (EPA / NIEHS).
# Inconclusive results are not listed. Activity calls are given as the source filed them. How the source made its calls, unless noted: active means hit-call score of the fitted dose curve at least 0.9, where 1 is the maximum; inactive means score below 0.9.
# How the values were obtained:
# [1] = biological target: Nucleoli Translocation, AR (gene 367) (UniProt P10275); assay: UPITT_HCI_U2OS_AR_TIF2_Nucleoli_Antagonist: University of Pittsburgh U2OS Androgen Receptor-Transcriptional Intermediary Factor 2 (AR-TIF2) Antagonism High Content Imaging Assay for Nucleoli Translocation (AID 2283997; active means hit-call score of the fitted dose curve at least 0.9, where 1 is the maximum)
# Summary of the method: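 An antagonist-mode imaging screen: engineered U2OS (AR-RFP, TIF2-GFP) exposed to 20 uM compound, 0.2% DMSO. Activity reflects nucleolar red fluorescence change relative to DHT baseline.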
# [2] = biological target: Nucleoli Translocation, AR (gene 367) (UniProt P10275); assay: UPITT_HCI_U2OS_AR_TIF2_Nucleoli_Agonist: University of Pittsburgh U2OS Androgen Receptor-Transcriptional Intermediary Factor 2 (AR-TIF2) Agonism High Content Imaging Assay for Nucleoli Translocation (AID 2283998; active means hit-call score of the fitted dose curve at least 0.9, where 1 is the maximum)
# Summary of the method: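 High-content images quantify nucleolar accumulation of RFP-fused AR in cells also expressing GFP-TIF2; the endpoint is fitted as signal gain versus DMSO controls across final concentrations of 0.195 to 50 uM.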
# [3] = biological target: Ratio of Nucleoli Translocation and Cytoplasm, AR (gene 367) (UniProt P10275); assay: UPITT_HCI_U2OS_AR_TIF2_Nucleoli_Cytoplasm_Ratio_Antagonist: University of Pittsburgh U2OS Androgen Receptor-Transcriptional Intermediary Factor 2 (AR-TIF2) Antagonism High Content Imaging Assay for Ratio of Nucleoli Translocation and Cytoplasm (AID 2283999; active means hit-call score of the fitted dose curve at least 0.9, where 1 is the maximum;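 further: antagonists lower the DHT-driven ratio of nucleolar to cytoplasmic red signal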)
# Summary of the method: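 This antagonist-mode endpoint tracks AR-RFP localisation, the nucleolus-to-cytoplasm intensity ratio, in TIF2-GFP-coexpressing U2OS cells. DMSO stays at or below 0.5%; testing spans 20 uM single-dose and 0.195–50 uM series, with DHT setting the activity baseline.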
# [4] = biological target: Ratio of Nucleoli Translocation and Cytoplasm, AR (gene 367) (UniProt P10275); assay: UPITT_HCI_U2OS_AR_TIF2_Nucleoli_Cytoplasm_Ratio_Agonist: University of Pittsburgh U2OS Androgen Receptor-Transcriptional Intermediary Factor 2 (AR-TIF2) Agonism High Content Imaging Assay for Ratio of Nucleoli Translocation and Cytoplasm (AID 2284000; active means hit-call score of the fitted dose curve at least 0.9, where 1 is the maximum;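 further: hits raise the red nucleolar to cytoplasm ratio above vehicle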)
# Summary of the method: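 Primary screen at 20 uM final (0.2% DMSO), then triplicate confirmation and dose-response from 0.195 to 50 uM final (0.5% DMSO). Cells: U2OS with AR-RFP and TIF2-GFP. Endpoint is the nucleoli/cytoplasm red-fluorescence ratio, gain-of-signal vs DMSO.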
# [5] = CCTE_Simmons_MITO_basal_resp_rate: CCTE's HepG2 Seahorse XF Respirometric Screening Assay at Basal Respiratory State, Simmons Lab (AID 2284001); details: actives raise or lower the signal
# Summary of the method: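 Readout is oxygen consumption rate after test compound injection, measured by Seahorse XF in HepG2 cells. Seven concentrations from 125 nM up to 100 uM final are tested, and activity in either direction is fitted against DMSO.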
# [6] = CCTE_Simmons_MITO_max_resp_rate: CCTE's HepG2 Seahorse XF Respirometric Screening Assay at Maximal Respiratory State [uncoupled], Simmons Lab (AID 2284002); details: actives raise or lower the signal
# Summary of the method: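 Uncoupled (FCCP) respiration of HepG2 cells served as the endpoint, with measurements at 6-minute intervals across a 72-minute run and compounds dosed at 7 concentrations up to 100 uM final.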
# [7] = CCTE_Simmons_MITO_inhib_resp_rate: CCTE's HepG2 Seahorse XF Respirometric Screening Assay at Inhibited Respiratory State [full ETC block], Simmons Lab (AID 2284006); details: actives raise or lower the signal
# Summary of the method: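 Test chemicals at seven final concentrations (125 nM–100 uM) in three biological replicates, with DMSO as vehicle. HepG2 oxygen consumption was then tracked on a Seahorse XF96 for 72 min through FCCP and rotenone/antimycin A phases, with the inhibited-phase rate as the endpoint.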
# [8] = CCTE_Simmons_MITO_viability: CellTiter-Glo Viability Assessment for CCTE's HepG2 Seahorse XF Respirometric Screening Assay [post-hoc], Simmons Lab (AID 2284007; active means hit-call score of the fitted dose curve at least 0.9, where 1 is the maximum;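 on AC50: cells exposed to chemical for 90 min before the ATP read; actives lower ATP signal relative to DMSO baseline meaning reduced viability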)
# Summary of the method: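 Post-hoc viability check on the HepG2 respirometry plates: luciferase-based ATP signal measured once, after 90 min compound exposure spanning 125 nM–100 uM final. Activity was referenced to DMSO as baseline.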
# [9] = CCTE_Shafer_MEA_acute_spike_number: CCTE's Neural Acute Assay for Total Number of Spikes, Shafer Lab (AID 2284008);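 on AC50: curve fitted for decrease in spike count so AC50 reflects inhibitors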
# Summary of the method: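 Using an adaptive detector set to 8x rms noise, spikes were counted in 40-min windows before and after compound addition (0.03-40 uM) to rat cortical networks at 37 C; the well-level change from baseline was analysed relative to DMSO.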
# [10] = CCTE_Shafer_MEA_acute_firing_rate_mean: CCTE's Neural Acute Assay for Mean Firing Rate, Shafer Lab (AID 2284009);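 further: analyzed for loss of signal so actives lower firing rate relative to DMSO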
# Summary of the method: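 Spontaneous spiking of primary rat cortical networks, DIV 13/15, 37 C. Compound 0.03-40 uM, n ≥3 wells; 40 min baseline vs 40 min treated. Endpoint fitted in loss-of-signal direction against DMSO.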
# [11] = CCTE_Harrill_HTTr_Viability_MCF7: CCTE's 6-hour Cell Viability Assessment for the High-Throughput Transcriptomics (HTTr) Platform, in MCF-7 cells cultured in DMEM + 10% fetal bovine serum, Harrill Lab (AID 2284010)
# Summary of the method: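 Eight-point concentration series, six-hour exposure. Propidium iodide exclusion imaged to assess membrane integrity as a cytotoxicity readout; bidirectional fitting was done with DMSO as negative control and activity baseline.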
# [12] = CCTE_Harrill_HTTr_Apoptosis_MCF7: CCTE's 6-hour Apoptosis Assessment for the High-Throughput Transcriptomics (HTTr) Platform, in MCF-7 cells cultured in DMEM + 10% fetal bovine serum, Harrill Lab (AID 2284011)
# Summary of the method: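 Apoptosis in MCF-7 cells grown in DMEM with 10% fetal bovine serum was scored after a six hour exposure by high content imaging of caspase-3/7 activation (CellEvent Caspase 3/7 Green), with DMSO serving as negative control and baseline.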
# [13] = CCTE_Harrill_HTTr_CellCount_MCF7: CCTE's Cell Proliferation Assessment for the High-Throughput Transcriptomics (HTTr) Platform, Harrill Lab (AID 2284012; active means hit-call score of the fitted dose curve at least 0.9, where 1 is the maximum;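 further: count of Hoechst-stained nuclei per well by high-content imaging in MCF-7 cells; cells exposed to compound for six hours; intended direction is loss of nuclei count meaning fewer cells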)
# Summary of the method: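 For this full-screen endpoint, MCF-7 cultures received eight compound dilutions for six hours. Well nuclei counts from Hoechst imaging were analyzed relative to DMSO.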
# [14] = CCTE_Harrill_HTTr_Apoptosis_DMEM_6hr: (Pilot) CCTE's 6-hour Apoptosis Assessment for the High-Throughput Transcriptomics (HTTr) Platform, in MCF-7 cells cultured in DMEM + 10% fetal bovine serum, Harrill Lab (AID 2283981)
# Summary of the method: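 MCF-7 cells grown in DMEM + 10% FBS were exposed for 6 hours to an eight-point dilution series. CellEvent Caspase 3/7 Green signal was imaged; activity fitted bidirectionally against DMSO.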
# [15] = CCTE_Harrill_HTTr_Apoptosis_DMEM_12hr: (Pilot) CCTE's 12-hour Apoptosis Assessment for the High-Throughput Transcriptomics (HTTr) Platform, in MCF-7 cells cultured in DMEM + 10% fetal bovine serum, Harrill Lab (AID 2283982)
# Summary of the method: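 Caspase-3/7 activity was measured by high-content imaging (CellEvent Caspase 3/7 Green) after a 12-hour exposure of MCF-7 cells grown in DMEM with 10% FBS. Eight-point concentration series, fitted bidirectionally against vehicle.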
# [16] = CCTE_Harrill_HTTr_Apoptosis_DMEM_24hr: (Pilot) CCTE's 24-hour Apoptosis Assessment for the High-Throughput Transcriptomics (HTTr) Platform, in MCF-7 cells cultured in DMEM + 10% fetal bovine serum, Harrill Lab (AID 2283983)
# Summary of the method: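 Caspase-3/7 activity read by high-content imaging (CellEvent Green reagent) 24 h after dosing. MCF-7 cells grown in DMEM with 10% FBS received an eight-point concentration series; fits were bidirectional versus DMSO.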
# [17] = CCTE_Harrill_HTTr_Apoptosis_PRF_DMEM_6hr: (Pilot) CCTE's 6-hour Apoptosis Assessment for the High-Throughput Transcriptomics (HTTr) Platform, in MCF-7 cells cultured phenol red-free DMEM + 10% charcoal-stripped fetal bovine serum, Harrill Lab (AID 2283984)
# Summary of the method: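 Caspase-3/7 activity (CellEvent Green) read by high-content imaging 6 h after dosing, eight concentrations. Cells: MCF-7, phenol red-free DMEM with 10% charcoal-stripped serum. Curves fit both directions against DMSO.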
# [18] = CCTE_Harrill_HTTr_Apoptosis_PRF_DMEM_24hr: (Pilot) CCTE's 24-hour Apoptosis Assessment for the High-Throughput Transcriptomics (HTTr) Platform, in MCF-7 cells cultured in phenol red-free DMEM + 10% charcoal-stripped fetal bovine serum, Harrill Lab (AID 2283986)
# Summary of the method: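 Eight concentrations tested for 24 h on MCF-7 grown in charcoal-stripped serum, phenol red-free DMEM. High content imaging of CellEvent Caspase 3/7 Green signal gives apoptosis read-out, fitted both ways relative to DMSO.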
# DIO1 (gene 1733) = assay: CCTE_GLTED_hDIO1: CCTE's human Deiodinase 1 (DIO1) Inhibition Assay, Great Lakes Toxicology and Ecology Division (GLTED) Lab (AID 2283987; active means hit-call score of the fitted dose curve at least 0.9, where 1 is the maximum;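 further: isolated human DIO1 enzyme in a cell-free setup rather than cells; enzyme activity read as free iodide liberated from substrate via Sandell-Kolthoff colorimetry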)
# Summary of the method: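 Chemicals are tested on human DIO1 without cells for 3 h. Uninhibited enzyme frees iodide, which speeds cerium(IV) reduction by arsenic and is read by spectrophotometry.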
# [19] = CCTE_Harrill_HTTr_Viability_PRF_DMEM_24hr: (Pilot) CCTE's 24-hour Cell Viability Assessment for the High-Throughput Transcriptomics (HTTr) Platform, in MCF-7 cells cultured in phenol red-free DMEM + 10% charcoal-stripped fetal bovine serum, Harrill Lab (AID 2283980)
# Summary of the method: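 Propidium iodide exclusion imaged at 24 h after dosing scores viability; cells were MCF-7 grown in phenol red-free DMEM plus 10% charcoal-stripped serum, tested in eight concentrations, fitted in both directions against DMSO.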
# Nucleoli Translocation, AR (gene 367), sequence (P10275 whole entry, looked up, the tested form may be a part): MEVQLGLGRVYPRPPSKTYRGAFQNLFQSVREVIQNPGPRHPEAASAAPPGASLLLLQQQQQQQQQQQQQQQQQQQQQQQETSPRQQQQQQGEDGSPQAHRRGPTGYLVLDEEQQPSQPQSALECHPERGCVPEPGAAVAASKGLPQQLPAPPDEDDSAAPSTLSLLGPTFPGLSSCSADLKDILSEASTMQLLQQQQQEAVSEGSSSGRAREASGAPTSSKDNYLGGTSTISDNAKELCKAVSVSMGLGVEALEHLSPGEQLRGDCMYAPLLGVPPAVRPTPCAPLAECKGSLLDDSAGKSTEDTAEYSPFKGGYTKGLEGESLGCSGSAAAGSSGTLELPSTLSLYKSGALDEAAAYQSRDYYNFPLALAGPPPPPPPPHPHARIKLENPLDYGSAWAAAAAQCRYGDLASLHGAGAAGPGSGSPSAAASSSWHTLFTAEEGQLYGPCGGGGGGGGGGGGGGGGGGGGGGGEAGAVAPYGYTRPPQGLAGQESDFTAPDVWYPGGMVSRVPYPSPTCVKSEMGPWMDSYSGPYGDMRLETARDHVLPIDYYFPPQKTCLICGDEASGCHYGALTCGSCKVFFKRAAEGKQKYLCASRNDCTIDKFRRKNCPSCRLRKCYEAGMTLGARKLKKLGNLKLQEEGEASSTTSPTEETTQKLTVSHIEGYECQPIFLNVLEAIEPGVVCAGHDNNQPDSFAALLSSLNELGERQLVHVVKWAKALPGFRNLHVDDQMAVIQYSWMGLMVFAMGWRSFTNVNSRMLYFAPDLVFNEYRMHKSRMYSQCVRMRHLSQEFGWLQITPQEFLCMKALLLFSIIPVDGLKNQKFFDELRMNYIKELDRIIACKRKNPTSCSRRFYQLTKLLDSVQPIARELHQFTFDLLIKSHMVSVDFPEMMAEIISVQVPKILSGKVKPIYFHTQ
# Ratio of Nucleoli Translocation and Cytoplasm, AR (gene 367), sequence (P10275 whole entry, looked up): as the sequence (P10275 whole entry, looked up, the tested form may be a part) above
compound,measurement,setting,value
O=C1OC(c2ccc(O)cc2)(c2ccc(O)cc2)c2ccccc21,AC50,[1],86.2 µM (active)
same,AC50,[2],78.7 µM (active)
same,outcome,[3],inactive
same,AC50,[4],77 µM (active)
same,AC50,[5],32.6 µM (active)
same,outcome,[6],inactive
same,outcome,[7],inactive
same,AC50,[8],9.92 µM (active)
same,outcome,[9],inactive
same,outcome,[10],inactive
same,outcome,[11],inactive
same,outcome,[12],inactive
same,outcome,[13],inactive
COC(=O)[C@H]1[C@H]2C[C@@H]3c4[nH]c5cc(OC)ccc5c4CCN3C[C@H]2C[C@@H](OC(=O)c2cc(OC)c(OC)c(OC)c2)[C@@H]1OC,outcome,[14],inactive
same,outcome,[15],inactive
same,AC50,[16],46.2 µM (active)
same,outcome,[17],inactive
same,AC50,[18],58.3 µM (active)
same,AC50,[9],1.03 µM (active)
same,AC50,[10],1.04 µM (active)
same,outcome,[11],inactive
same,outcome,[12],inactive
same,outcome,[13],inactive
S=c1[nH]c2ccccc2s1,AC50,DIO1 (gene 1733),23.4 µM (active)
same,outcome,[11],inactive
same,outcome,[12],inactive
same,outcome,[13],inactive
Cc1c(C)c2c(c(C)c1O)CCC(C)(COc1ccc(CC3SC(=O)NC3=O)cc1)O2 (stereo unspecified),outcome,[19],inactive
same,outcome,[14],inactive
same,outcome,[15],inactive
same,outcome,[16],inactive
same,outcome,[17],inactive
same,outcome,[18],inactive
same,AC50,DIO1 (gene 1733),85.9 µM (active)
same,outcome,[2],inactive
same,outcome,[3],inactive
same,outcome,[4],inactive
same,AC50,[5],3.22 µM (active)
same,AC50,[6],7.83 µM (active)
same,outcome,[7],inactive
same,AC50,[8],8.43 µM (active)
same,AC50,[9],3.97 µM (active)
same,AC50,[10],3.97 µM (active)
same,outcome,[12],inactive
CSc1ccc(Oc2ccc(S(N)(=O)=O)cc2CN(C)C)cc1C,outcome,[1],inactive
same,AC50,[2],50 µM (active)
same,outcome,[3],inactive
same,AC50,[4],74.8 µM (active)
same,outcome,[9],inactive
same,outcome,[10],inactive
same,outcome,[11],inactive
same,outcome,[12],inactive
same,outcome,[13],inactive
O=C1CCCCC1,outcome,[1],inactive
same,outcome,[2],inactive
same,outcome,[4],inactive
same,outcome,[11],inactive
same,outcome,[12],inactive
same,outcome,[13],inactive
CCCCCCCCCCCCCCOS(=O)(=O)O,AC50,DIO1 (gene 1733),85.7 µM (active)
same,outcome,[11],inactive
same,outcome,[12],inactive
Nc1nc(Cl)nc2c1ncn2[C@H]1C[C@H](O)[C@@H](CO)O1,outcome,[19],inactive
same,outcome,[14],inactive
same,outcome,[15],inactive
same,outcome,[16],inactive
same,outcome,[17],inactive
same,outcome,[18],inactive
same,outcome,[12],inactive
same,outcome,[13],inactive
CCc1cc(C2=C(C(=O)O)N(c3ccccc3C(F)(F)F)S(=O)(=O)c3ccccc32)cc2c1OCO2,outcome,[5],inactive
same,outcome,[6],inactive
same,outcome,[7],inactive
same,outcome,[9],inactive
same,outcome,[10],inactive
same,outcome,[11],inactive
same,outcome,[12],inactive
same,outcome,[13],inactive
CCCCCCC(C=O)=Cc1ccccc1,outcome,[5],inactive
same,outcome,[6],inactive
same,outcome,[7],inactive
same,outcome,[8],inactive
same,outcome,[12],inactive
same,outcome,[13],inactive
O=C(NS(=O)(=O)/C=C/c1cccs1)c1ccc(F)cc1Br,outcome,[1],inactive
same,outcome,[4],inactive
same,outcome,[12],inactive
CC(=O)O[C@]1(C(C)=O)CC[C@H]2[C@@H]3C=C(Cl)C4=CC(=O)[C@@H]5C[C@@H]5[C@]4(C)[C@H]3CC[C@@]21C,outcome,[19],inactive
same,outcome,[14],inactive
same,outcome,[15],inactive
same,outcome,[16],inactive
same,outcome,[17],inactive
same,outcome,[18],inactive
same,AC50,[5],29 µM (active)
same,AC50,[6],28.1 µM (active)
same,outcome,[7],inactive
same,AC50,[8],23 µM (active)
same,outcome,[11],inactive
same,outcome,[12],inactive
same,outcome,[13],inactive
CC(C)(O)c1ccc(CNC(=O)c2cccnc2Oc2ccc(F)cc2)cc1,outcome,[5],inactive
same,AC50,[6],18.6 µM (active)
same,outcome,[7],inactive
same,outcome,[8],inactive
same,outcome,[11],inactive
same,outcome,[12],inactive
